BoNT A protease: inhibitors of Botulinum neurotoxin A light chain protease | multiplex microsphere protease substrate cleavage, flow cytometry | inhibition, % at 10 µM | 0.17% of 360,000 active; note: plate controls were buffer without enzyme for full effect and enzyme alone for no effect
MazF activator: MazEF (E. coli) toxin RNase activation. P0AE70. FAM/BHQ RNA-DNA oligo cleavage fluorescence, 5 h. activation, % at 20 µM. 0.32% of 350,000 active; in the data active = activation above about 50%
Target sequence (P0AE70 whole entry, looked up): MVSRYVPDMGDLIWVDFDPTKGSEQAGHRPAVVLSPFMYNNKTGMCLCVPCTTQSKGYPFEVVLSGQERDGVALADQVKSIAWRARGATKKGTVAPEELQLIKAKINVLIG
VHR inh abs: inhibitors of human VHR1 phosphatase (DUSP3) | 0.52% of 290,000 active | recombinant VHR phosphatase, pNPP absorbance | P51452 | AID 1654 | inhibition, % at 13.3 µM; in the data active = inhibition above about 50%
Target sequence (P51452 whole entry, looked up): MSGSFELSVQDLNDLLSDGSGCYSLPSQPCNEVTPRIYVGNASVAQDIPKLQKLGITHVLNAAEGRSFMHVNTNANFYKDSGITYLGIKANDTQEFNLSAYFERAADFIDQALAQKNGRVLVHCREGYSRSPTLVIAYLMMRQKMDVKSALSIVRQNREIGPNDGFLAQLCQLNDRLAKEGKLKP
BoNT-F LC inh: BoNT F light chain protease inhibition. Multiplex microsphere protease cleavage assay, flow cytometry. inhibition, % at 10 µM. 0.22% of 360,000 active; in the data active = inhibition above about 35%, passing the limit was not always enough; inconclusive = no clear call, values can overlap the other calls; note: plate controls were buffer without enzyme for full effect and enzyme alone for no effect
Bead autofluor: flagged as autofluorescent in microsphere protease counterscreen; compound autofluorescence counterscreen, microsphere flow cytometry; hits give high values; fluorescence intensity (concentration not given with the values); 3.1% of 360,000 active; in the data active = fluorescence intensity above about 16000; inconclusive = no clear call, values can overlap the other calls
Anthrax LF prot: inhibitors of Bacillus anthracis lethal factor protease; P15917; multiplex microsphere protease cleavage assay, LF; inhibition, % at 10 µM; 0.12% of 360,000 active; note: plate controls were buffer without enzyme for full effect and enzyme alone for no effect
The depositor's hits bear a star; ? = inconclusive; nt = no result given. Shown are actives, neighbours in structure and some others; about 4.1% of the full set was active somewhere. Cut-off read from the data, not from the text of the source, unless noted: active = inhibition above about 30%; inconclusive = no clear call, values can overlap the other calls; inactive = below that.

SMILES	BoNT A protease	MazF activator	VHR inh abs	BoNT-F LC inh	Bead autofluor	Anthrax LF prot
CCOc1ccccc1N1CCN(Cc2ccc(OC)c(OC)c2OC)CC1	?	-2	22	5	21368*	-4
Cn1c(SCC(=O)N2CCCC2)nnc1-c1ccc(S(=O)(=O)N2CCCC2)cc1	0	9	26	0	10121	-1
CCn1c(Cc2ccccc2)nnc1SCC(=O)OC(C)C	7	-1	15	7	21705*	3
CCOC(=O)C1=C(C)NC(=O)NC1c1cccc(OC)c1OCc1ccccc1Cl (configuration not stated)	?	-2	14	-2	23671*	-3
Cc1ccc2nc(N3C(=O)C(O)=C(C(=O)c4cc5ccccc5o4)C3c3cccs3)sc2c1 (configuration not stated)	2	80*	3	25	6363	0
COc1ccc(C(O)P(=O)(OC2CCCCC2)c2ccc(N(C)C)cc2)cc1OC (configuration not stated)	0	-1	2	-1	22879*	-1
FC(F)(F)c1cccc(NC(=S)Nc2cccc(NC(=S)Nc3cccc(C(F)(F)F)c3)n2)c1	?	24	-19	?	3393	-1
CC1(c2nnnn2Cc2ccccc2)CCC(=O)N1Cc1cccnc1 (configuration not stated)	0	nt	nt	6	5972	8
CCN(CC)c1ccc2cc(C(C)=O)c(=O)oc2c1	3	-186	28	1	4680	1
O=S(=O)(Cc1ccccc1)Nc1ccc(F)cc1	-2	0	-13	12	4259	-21
C=CC(=O)N=c1sc2ccccc2n1-c1ccccc1	0	-12	27	-7	4086	6
C#CCNC(=O)C[C@@H]1C[C@@]2(C(=O)OCC)CCCC=C2N(Cc2ccc(Cl)cc2Cl)C1=O	-1	nt	nt	-14	6533	-2
CCCNC(=O)c1cc(SC)ccc1Cl	8	7	14	7	20823*	-9
CC(=O)Nc1cccc(C(=O)OCC(=O)N2CCN(C(=O)COC(=O)c3cccc(NC(C)=O)c3)CC2)c1	-127	-8	nt	-175	?	-27
CN(C)CCCNCCCNC(=O)c1ccncc1	1	2	2	0	21704*	-8
O=S(=O)(c1cccc2cccnc12)N1CCN(c2ccc(F)cc2)CC1	-1	2	25	-4	4803	-4
COc1ccc(CCC(=O)NCCS(=O)(=O)N2CCN(c3ccc(F)cc3)CC2)cc1	0	1	nt	-9	5550	-3
CC1CCc2cc(F)ccc2N1C(=O)CSc1nnc2c(n1)[nH]c1ccccc12 (configuration not stated)	0	5	46	0	2206	-3
CCN(CC)CCn1c2c(c(SCC(=O)Nc3cccc4ccccc34)nc1=O)CCC2	-1	8	nt	4	3929	3
O=C(NCN1CCc2ccccc2C1)c1ccccc1	-2	4	19	-6	17046*	-1
O=C(CCS(=O)(=O)c1ccc(Br)cc1)N1CCN(c2ccc(F)cc2)CC1	-2	2	50*	-4	6558	0
Cc1cc(C)c(C(=O)COC(=O)CCNS(=O)(=O)c2c(Cl)cccc2Cl)cc1C	0	-1	-10	14	2107	9
COc1ccc(N(CC(O)CN2C(=O)NC(C)(C)C2=O)S(=O)(=O)c2ccc(C)cc2)cc1 (configuration not stated)	1	3	6	2	23111*	3
C/C(Cl)=C/CSc1nnc2n(N)c(=O)c3ccccc3n12	0	-5	11	-2	23180*	-3
Cc1ccccc1OCc1nc2ccc(S(=O)(=O)N3CCOCC3)cc2[nH]1	-8	-6	16	-12	22238*	0
SMILES	BoNT A protease	MazF activator	VHR inh abs	BoNT-F LC inh	Bead autofluor	Anthrax LF prot
COc1cc2c(ccc3cc(OC)c(OC)c(O)c32)cc1O	-1	6	53*	-8	5659	0
COc1ccc(CC(N)c2csc(Nc3ccc(S(C)(=O)=O)cc3)n2)cc1 (configuration not stated)	0	nt	nt	-6	3938	-1
CCn1c(SCC(=O)N2CCCCC2)nnc1-c1ccc(S(=O)(=O)N2CCN(C)CC2)cc1	1	11	40	3	16315*	0
Cc1ccc(C(=O)NCCCNC(=O)COc2ccc(Cl)cc2)cn1	-2	5	20	-15	3778	3
C=CCn1c(O)c(C(C)=NCCN2CCOCC2)c(=O)[nH]c1=O	3	4	50	3	21797*	5
CC(=O)Nc1ccc(OC(=O)N2CCCCC2)cc1	0	1	-1	-1	22883*	0
CCOC(=O)C1=C(C)NC(=O)NC1c1ccc(-c2ccc(Cl)cc2)o1 (configuration not stated)	0	-4	17	-7	3603	-2
CCOC(=O)CNC(=O)Cn1cnc2c(nnn2-c2cccc(Cl)c2)c1=O	-2	9	-16	-3	23372*	2
CCOc1ccc(C(=O)/C=C/Nc2ccc(S(=O)(=O)Nc3cc(C)nc(C)n3)cc2)cc1	nt	-1	50*	nt	nt	nt
O=C(C1CCC(=O)N1Cc1ccccc1Cl)N1CCC2(CC1)OCCO2 (configuration not stated)	5	6	24	8	20370*	0
O=C(Nc1cc(Sc2ccccn2)cc([N+](=O)[O-])c1)c1cccc(F)c1	0	52*	-2	-7	2196	-2
CCc1cccc(CC)c1NC(=O)c1ccccc1	0	5	-2	0	2612	2
COc1ccc(NC(=O)CN2C(=O)S/C(=C/c3cccn3-c3ccc(C(=O)O)cc3)C2=O)cc1	2	nt	57*	-5	5867	0
CN1CCN(C(=O)C2Cc3c(-c4ccc5c(c4)OCO5)ccnc3O2)CC1 (configuration not stated)	0	nt	nt	4	3706	0
Oc1ccc(Cl)cc1CNc1ccc(Br)cn1	-3	1	-4	-5	23615*	-7
CCOC(=O)c1cc2c(C)n(-c3ccc(OCC)cc3)c(C)c2cc(C(=O)OCC)c1=O	2	7	43	-3	2422	0
COC(=O)CSc1nnc(CNC(=O)c2cccc(C)c2)n1-c1ccccc1OC	?	8	19	5	22455*	-6
Cc1ccc(S(=O)(=O)N2CCOCC2)cc1C(=O)OCC(=O)NC1CCCC(C)C1C (configuration not stated)	-2	4	nt	-4	9394	-3
O=C(O)c1ccc2nc(-c3ccco3)c(-c3ccco3)nc2c1	-1	-5	4	-1	2572	-2
CCCN(CCC)S(=O)(=O)c1ccc(NS(=O)(=O)c2ccc(F)cc2)cc1	-2	6	-19	-1	17098*	-3
S=C(NC1CCCCC1)c1ccc2c(c1)OCO2	5	2	41	5	20422*	-2
CC(C)c1ccc(NC2CCCN(C(=O)c3cccc4nccnc34)C2)cc1 (configuration not stated)	2	-7	8	0	5019	-2
Cc1cc(C(=O)COc2ccc(C#N)cc2)c(C)n1CC1CCCO1 (configuration not stated)	0	-28	nt	-13	2940	-9

Screening results as filed in PubChem BioAssay.
